aSyn UTR act = Activators working through SNCA 5'UTR binding (MLPCN); alpha-synuclein 5'UTR reporter, activators screen; activity score, % (tested at 7.5 µM), hits read low; 300,000 tested, 7.1% active; AID 1814; in the data active means activity score below about -60%
Each line names hits and unclear results; the compound was inactive in the other large screens. Not all results are given here.

CCOc1ccc(Nc2c3ccccc3nc3ccccc23)cc1	aSyn UTR act -94
CCOC(=O)/C=C/COc1ccccc1[N+](=O)[O-]	aSyn UTR act -70
Cc1cc2nc(-c3ccc(SCC(=O)Nc4ccc(S(=O)(=O)N5CCCC5)cc4)nc3)[nH]c2cc1C	aSyn UTR act -147
Cc1ccc2cc(CCNC(=O)c3cccs3)c(=O)[nH]c2c1C	aSyn UTR act -190
Cc1ccc(-c2nc(NCc3cccnc3)c3ccccc3n2)cc1	aSyn UTR act -78
c1ccc(CN2CCC(Nc3nc(-c4cccs4)nc4ccccc34)CC2)cc1	none
OCCOCCNc1ncnc2c1cnn2-c1ccccc1	aSyn UTR act -137
CCCCn1nnc(NC(=O)c2cc3ccccc3o2)n1	aSyn UTR act -136.8
O=c1[nH]c(N/N=C\c2ccc(F)cc2)nc2ccccc12	aSyn UTR act -149.9
COCCCNc1nc(N)c([N+](=O)[O-])c(NCc2ccccc2)n1	none
Cc1cc([N+](=O)[O-])ccc1NC(=O)c1csc(C)c1C	aSyn UTR act -98
CCOC(=O)C1(CCc2ccccc2)CCN(C(=O)CCn2cncn2)CC1	aSyn UTR act -99
O=C(Nc1ccc(-c2nc3ccccc3s2)cc1)C1=COCCO1	none
CCCCCCc1cc2cc(C(=O)Nc3ccccc3)c(=O)oc2cc1O	none
O=C(CCC1CCCC1)Nc1ccc(C(=O)NCc2cccnc2)cc1	none
O=C(NCc1ccco1)c1cccc(-c2nnc(-c3ccccc3)o2)c1	aSyn UTR act -71
COc1cccc(COc2ccc3c(C)cc(=O)oc3c2)c1	aSyn UTR act -164
CC(Cc1ccccc1)NC(=O)c1ccc([N+](=O)[O-])cc1 (stereo unspecified)	aSyn UTR act -89.8
CC(=O)n1cc(N(C(=O)CCl)c2ccc(Cl)cc2)c2ccccc21	none
S=C(NCc1ccccc1)NNc1nc2ccccc2[nH]1	aSyn UTR act -73.8
COc1ccc(-c2csc(Nc3ncccc3C)n2)cc1OC	aSyn UTR act -172
Fc1cc(Cl)c(OCc2noc(-c3ccsc3)n2)c(Cl)c1	aSyn UTR act -81
O=C(NNC(=S)Nc1cccc2ccccc12)c1cccc(Br)c1	aSyn UTR act -79
Cc1ccc2c(CNCc3ccccc3)cc(=O)oc2c1	aSyn UTR act -65
O=C(CNC(=O)c1ccccc1Cl)OCC(=O)N1CCc2ccccc21	aSyn UTR act -117
Cc1nc(NC(=O)C(C)Oc2cccc(Cl)c2)sc1C(=O)N(C)C (stereo unspecified)	aSyn UTR act -65
CC(C)(C)c1cc(NC(=O)c2cccnc2)no1	aSyn UTR act -102
CCn1ncc(/C=N\NC(=O)c2csc3ccccc23)c1C	aSyn UTR act -66
CCC(NC(=O)c1cc(COc2ccc(OC)cc2Cl)on1)c1ccncc1 (stereo unspecified)	aSyn UTR act -70.7
COc1ccc(/C=N/NC(=O)c2sccc2C)c2ccccc12	aSyn UTR act -110.2
CCOc1ccc(S(=O)(=O)NCc2ccccn2)cc1NC(=O)c1ccccc1F	none
CC1CCN(c2nc3ccc(C(=O)N4CCN(Cc5ccc6c(c5)OCO6)CC4)cc3s2)CC1	aSyn UTR act -156
C/C(=N\Nc1nnc2c3ccccc3n(C)c2n1)c1ccc(C)o1	aSyn UTR act -85
COc1nc(-c2ccccc2)ccc1-c1noc(C)n1	aSyn UTR act -112
CCN1CCN(Cc2ccc(NC(=O)Nc3ccc(SC)cc3)cc2)CC1	aSyn UTR act -103
CCN=C1S/C(=C\c2ccc(O)c(OCC)c2)C(=O)N1CC	none
Cc1cc(C)n(-c2nnc3c4ccccc4n(C)c3n2)n1	aSyn UTR act -69
Cc1cnc(C(=O)Nc2ccc(C(C)C)cc2)cn1	aSyn UTR act -142
C=CCn1c(NCc2ccc(N(C)C)cc2)nc2ccccc21	aSyn UTR act -63
Cc1ccc(OCC(=O)Nc2ccc3c(c2)nc(CCN2CCN(C)CC2)n3C)cc1	none
CCN1CCN(c2c(Cl)cccc2NC(=O)c2ccc([N+](=O)[O-])o2)CC1	none
CCN(CC)c1ccc(/C=N/NC(=O)c2ccc(Br)o2)cc1	aSyn UTR act -160
N/N=C(/Cc1nc2ccccc2[nH]1)c1ccc([N+](=O)[O-])cc1	aSyn UTR act -75
CCOc1ccc(NC(=O)c2ccccc2O)cc1	aSyn UTR act -66.3
Cc1cc(NC(=O)c2cccs2)ncc1NC(=O)c1cccc(F)c1	aSyn UTR act -129
CN(C)/C=C1\SC(=S)N(c2ccc(Br)cc2)C1=O	aSyn UTR act -100
CC(C)OC(=O)c1ccc(N2CCN(c3ccccc3F)CC2)nc1	aSyn UTR act -68
O=C(OCc1nc2ccccc2s1)c1cnccn1	aSyn UTR act -134
Cc1ccc2nsnc2c1NC(=O)c1ccc([N+](=O)[O-])o1	aSyn UTR act -173
CN(C)c1ccc(/C=C/c2cccc[n+]2[O-])cc1	aSyn UTR act -101
COc1ccc(NC(=O)Nc2ccc3[nH]ccc3c2)cc1	aSyn UTR act -112
Cc1cccc(/C=C/C(=O)c2ccc(NC3=NCCCS3)cc2)c1	aSyn UTR act -219.5
Cc1ccc(NC(=O)C2Cc3ccccc3O/C2=N\O)cc1C (stereo unspecified)	aSyn UTR act -127
CC1CCCN(CCS(=O)(=O)c2ccccc2)C1 (stereo unspecified)	aSyn UTR act -151
CN(C)/C=C1\C(=O)N(c2ccc(Cl)cc2)CS1(=O)=O	aSyn UTR act -126
O=c1nc(/C=C/c2cc([N+](=O)[O-])ccc2Cl)cc(C(F)(F)F)[nH]1	aSyn UTR act -67
Cn1cc(/C=C(\NC(=O)c2ccccc2Cl)C(=O)NCCN2CCOCC2)c2ccccc21	aSyn UTR act -71.8
COc1ccc(C(=O)N=c2sccn2C)cc1	aSyn UTR act -114
CSc1ncccc1C(=O)OCc1ccccc1F	aSyn UTR act -62
COCCn1c(C)cc(C(=O)CSc2nc3ccccc3c(=O)[nH]2)c1C	aSyn UTR act -152.3
Cc1ccc(OCC(=O)Nc2ccc(F)cc2)c([N+](=O)[O-])n1	aSyn UTR act -166.7
Cc1ccc(NC(=O)CCSc2ccccn2)cc1	aSyn UTR act -145.0
O=C(N/N=C/c1ccc2c(c1)OCO2)c1ccc2c(c1)OCCO2	aSyn UTR act -136
O=C(Oc1ccc(-c2cnc3ccccc3n2)cc1)c1ccc(Cl)c([N+](=O)[O-])c1	aSyn UTR act -129
CCc1ccc(-c2nc(C(N)=O)c3[nH]c(=O)n(-c4ccccc4OC)c3n2)cc1	none
COc1ccc(-c2c/c(=N\c3nc(-c4ccccc4)c(C)s3)c3ccccc3o2)cc1O	none
CCc1ccc(NC(=O)[C@H](C)NC(=O)C2CCN(C(=O)[C@@H](N)Cc3ccccc3)CC2)cc1	aSyn UTR act -84.4
CC(=O)Nc1ccc(-c2nnc(SCC(=O)c3ccc4c(c3)Cc3ccccc3-4)n2C)cc1	aSyn UTR act -62
Cc1ccc(OCC(=O)c2cc(C)n(-c3ccccc3)c2C)c([N+](=O)[O-])n1	none
Cc1ccc(CS(=O)(=O)c2ncc(Cl)c(C(=O)Nc3ccc(OC(F)F)cc3)n2)cc1	none
CCc1c(C(=O)OCc2ccccc2)[nH]c(C)c1C	aSyn UTR act -116.9
Cc1ccc(/C=N/NC(=O)c2c[nH]c3ccccc23)s1	aSyn UTR act -113
O=C(NC(=S)Nc1cccc(Cl)c1N1CCCC1)c1ccc(-c2cccc([N+](=O)[O-])c2)o1	aSyn UTR act -62.6
Cn1c(SCC(=O)c2ccccc2)ncc(C(=O)Nc2ccccc2)c1=O	aSyn UTR act -67
O=C(c1cc(-c2ccc3c(c2)OCO3)on1)N1CCN(c2ccccc2)CC1	aSyn UTR act -245.0
CC(C)(C)c1ccc(C(=O)Nc2ncn[nH]2)cc1	aSyn UTR act -134.3
COc1cnc(-c2ccccn2)nc1N(C)C	none
C=CCn1c(=O)c(C(=O)Nc2ccccc2C)c(O)c2ccccc21	aSyn UTR act -155.5
O=C(N/N=C/c1cn(Cc2cccc(F)c2)c2ccccc12)c1cc(O)cc(O)c1	none
COc1ccc(C(=O)O/N=C(\N)c2ccccn2)cc1	none

From PubChem BioAssay
